Compound activity as filed in PubChem.
In the library only some 1.1% were active in any assay of this set; here they are far more common.
SUMO HTRF inh: SUMOylation inhibition; inhibition, % at 35 µM; 290,000 compounds, 0.36% hits; HTRF SUMOylation assay, SAE1/SAE2 + UBC9, in vitro; AID 2006; in the data active = inhibition above about 50%, passing the limit was not always enough; inconclusive = no clear call, values can overlap the other calls
p97 inhibitor: inhibitors of human p97 ATPase | recombinant p97 ATPase, Kinase-Glo ATP luminescence, 3 h | inhibition, % at 8 µM | 220,000 compounds, 0.42% hits | AID 1481; in the data active = inhibition above about 15%
S1P3 antag: blocks the human S1P3 receptor; 170,000 compounds, 0.27% hits; Q99500; CHO S1P3 NFAT-BLA reporter, FRET fluorescence, antagonist mode; AID 485; inhibition, % at 4.98 µM;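 active = inhibition above the plate cutoff, the mean inhibition of test wells on that plate plus 3 SD, cut at about 28% in these data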;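 also: cells challenged with S1P at its EC80 of 0.8 µM; blue over green emission ratio from cleaved BLA substrate after 4 h stimulation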
DTT redox prof: compounds producing H2O2 with reducing agent – biochemical, NIH compound library profiling, artefact control for MLSCN library redox annotation, primary screen; DTT-dependent redox cycling H2O2, phenol red/HRP absorbance; 100% = 100 µM peroxide control, 0% = buffer; activation, % at 10 µM; 200,000 compounds, 0.03% hits;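 active = activation of at least 50% relative to the plate's high and low controls in the primary single-dose screen; inactive = activation below 50%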;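 also: compound incubated with DTT at 0.8 mM final as the reducing agent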
S1P4 antagonist: antagonists of human S1P4 receptor; O95977; S1P4-expressing cells, antagonist mode, reporter read-out; inhibition, % at 4.98 µM; 220,000 compounds, 0.26% hits; in the data active = inhibition above about 29%
Target sequence (O95977 whole entry, looked up): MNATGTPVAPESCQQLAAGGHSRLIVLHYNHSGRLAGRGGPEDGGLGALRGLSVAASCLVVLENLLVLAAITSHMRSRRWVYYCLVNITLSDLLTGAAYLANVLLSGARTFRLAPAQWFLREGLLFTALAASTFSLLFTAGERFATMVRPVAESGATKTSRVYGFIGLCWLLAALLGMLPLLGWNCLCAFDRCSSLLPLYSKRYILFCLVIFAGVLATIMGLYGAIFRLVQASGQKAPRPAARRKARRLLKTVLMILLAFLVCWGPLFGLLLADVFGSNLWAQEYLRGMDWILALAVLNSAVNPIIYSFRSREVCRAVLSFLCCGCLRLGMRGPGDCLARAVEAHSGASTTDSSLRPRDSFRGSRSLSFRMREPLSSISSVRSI
S1P4 ag: human S1P4 receptor agonism | S1P4-expressing cell line, agonist reporter assay | activation, % at 4.98 µM | AID 1509 | O95977 | 220,000 compounds, 0.35% hits; in the data active = activation above about 11%
A number is an active result.

`COCCCNC(=O)c1ccc2c(=O)n(Cc3ccc(OC)cc3)c(=O)[nH]c2c1` gave SUMO HTRF inh inactive, p97 inhibitor inactive, S1P3 antag inactive, DTT redox prof inactive, S1P4 antagonist inactive and S1P4 ag inactive.
For CCN(CC)C(=O)COc1ccc2oc(-c3ccco3)cc(=O)c2c1 the results were SUMO HTRF inh 53, p97 inhibitor inactive, S1P3 antag inactive, DTT redox prof inactive, S1P4 antagonist inactive and S1P4 ag inactive.
For O=C(O)C(Cc1ccccc1)N1C(=O)/C(=C/C=C/c2ccco2)SC1=S (configuration not stated) the results were SUMO HTRF inh 73.0, p97 inhibitor 27.1, S1P3 antag inactive, S1P4 antagonist inactive and S1P4 ag inactive.
Screening COCCCn1c(=N)c(C(=O)NCC2CCCO2)cc2c(=O)n3cccc(C)c3nc21 (configuration not stated) returned SUMO HTRF inh inactive, p97 inhibitor inactive, S1P3 antag inactive, DTT redox prof inactive, S1P4 antagonist inactive and S1P4 ag inactive.
CN(C)S(=O)(=O)Nc1cc(F)cc(F)c1 was read as SUMO HTRF inh inactive, p97 inhibitor inactive, S1P3 antag inactive, DTT redox prof inactive, S1P4 antagonist inactive and S1P4 ag inactive.
Screening COc1cccc(OCc2ccc(C(=O)NCC3CCCO3)cc2)c1 (configuration not stated) returned SUMO HTRF inh inactive, p97 inhibitor inactive, S1P3 antag inactive, DTT redox prof inactive, S1P4 antagonist inactive and S1P4 ag inactive.
Screening Cc1ccccc1NC(=O)CN1C(=O)S/C(=C\c2ccc(-c3cc(C(=O)O)ccc3C)o2)C1=O returned p97 inhibitor inactive, S1P3 antag inactive, DTT redox prof inactive, S1P4 antagonist inactive and S1P4 ag inactive.
Screening COCc1cc(C)nc(N/N=C/c2ccc(Cl)c(Cl)c2)c1C#N returned SUMO HTRF inh inactive, p97 inhibitor inactive, S1P3 antag inactive, DTT redox prof inactive, S1P4 antagonist inactive and S1P4 ag inactive.
CC(C)(C)c1cc(C(F)(F)F)nc(SCCCNC(=O)c2ccco2)n1 was read as SUMO HTRF inh inactive, p97 inhibitor inactive, S1P3 antag 59, DTT redox prof inactive, S1P4 antagonist inactive and S1P4 ag inactive.
COc1ccc(N2CCN(C(CNC(=O)c3ccc4c(c3)OCO4)c3ccco3)CC2)cc1 (configuration not stated) was read as SUMO HTRF inh inactive, p97 inhibitor inactive, S1P3 antag inactive, DTT redox prof inactive, S1P4 antagonist inactive and S1P4 ag inactive.
`CS(=O)(=O)c1ccc(Sc2nc3ccccc3[nH]2)c([N+](=O)[O-])c1` gave SUMO HTRF inh inactive, p97 inhibitor inactive, DTT redox prof inactive, S1P4 antagonist inactive and S1P4 ag inactive.
COc1cc(C2c3c(oc4ccc(C)cc4c3=O)C(=O)N2c2cc(C)ccn2)cc(OC)c1OC (configuration not stated) was read as SUMO HTRF inh inactive and S1P3 antag 99.0.
Screening COc1ccc(Nc2ccc(OC)cc2)cc1 returned SUMO HTRF inh 55.9, p97 inhibitor 14.7, S1P3 antag inactive, S1P4 antagonist inactive and S1P4 ag inactive.
CCOC(=O)N1CCN(Cc2ccc3c(c2)OCO3)CC1 was read as SUMO HTRF inh inactive.
Screening CC1Cc2ccccc2N1C(=O)Cn1c(=O)oc2cc(S(=O)(=O)N3CCCCC3)ccc21 (configuration not stated) returned SUMO HTRF inh inactive, p97 inhibitor inactive, S1P3 antag 81, DTT redox prof inactive, S1P4 antagonist inactive and S1P4 ag inactive.
For O=C1CCc2ccccc2N1 the results were SUMO HTRF inh inactive, p97 inhibitor inactive, S1P3 antag inactive, S1P4 antagonist inactive and S1P4 ag inactive.
For O=C(NCC1CCCO1)c1cc2cc(Cl)ccc2[nH]1 (configuration not stated) the results were SUMO HTRF inh inactive.
Screening COc1ccc(CCn2c(O)cc3nn(-c4nc5ccccc5s4)c(=O)c-3c2C)cc1 returned SUMO HTRF inh 62.9, p97 inhibitor inactive, S1P3 antag inactive, S1P4 antagonist inactive and S1P4 ag inactive.
`O=C1OC(C(=O)O)Cc2ccccc21` (configuration not stated) gave SUMO HTRF inh inactive, p97 inhibitor inactive, DTT redox prof inactive, S1P4 antagonist inactive and S1P4 ag inactive.
